Here are results for 14 molecules from PubChem BioAssay (NCI).

The structures appear in SMILES notation. Compounds without any hit were thinned out: in the full panel of roughly 83,000, 20% have a hit.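 Step 1: grow cells in 96-well plates. Step 2: add test compound at a single concentration. Step 3: incubate 48 h. Step 4: record percent growth.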 A number with no mark means an inactive call. Calls of active or inactive are those of the source. How the source made its calls: active means growth percent below 10; inactive means the rest.

Among the test systems are HCT-15 colon; HT29 colon; SNB-75 CNS; SNB-19 CNS; U251 CNS; PC-3 prostate; UACC-62 melanoma; LOX IMVI melanoma; SK-MEL-28 melanoma.
Experiment in all cases: NCI-60 one-dose screen, 48 h (100 = growth as untreated, 0 = no growth, -100 = all killed)
Holding throughout (conditions): 10 µM unless noted

As for `CN(C)c1ccc(NC(=O)c2ccc(/C=C/C(=O)c3ncc[nH]3)cc2)cc1`, the growth with HCT-15 colon is 16.2%; in the assay on HT29 colon it was 11.6%; in the assay with SNB-75 CNS it was 68.7%; with SNB-19 CNS, 28.3%; in the assay on U251 CNS, 11.8%; with PC-3 prostate it was 68.1%. Moreover, the growth is 70.5% with UACC-62 melanoma, 14.7% with LOX IMVI melanoma and 95.3% in the assay on SK-MEL-28 melanoma.
With `CCCCn1c(-c2ccc(C(=O)O/N=C(\N)c3ccc4ccccc4c3)cc2)nc(-c2ccccc2)c1-c1ccccc1`, the growth was 52.1% in the assay on HCT-15 colon; 74.3% in the assay on HT29 colon; 23.3% with SNB-75 CNS; 70.3% with SNB-19 CNS; 73% with U251 CNS; 64.8% with PC-3 prostate. For the same molecule, the values for the growth in the assay with UACC-62 melanoma, with LOX IMVI melanoma and in the assay on SK-MEL-28 melanoma were 76.2%, 3.13% (active) and 88.5%, respectively.
Take `CCCCCCN(CCCCCC)C(=N)c1ccnc2ccccc12`: the growth with HCT-15 colon was 65.9%; with HT29 colon, 8.96% (active); with SNB-75 CNS it was 57.6%; in the assay with SNB-19 CNS it was 84.1%; with U251 CNS, 63.9%; with PC-3 prostate, 58.3%. In addition, the growth in the assay on UACC-62 melanoma was 81.3%; in the assay with LOX IMVI melanoma it was 30%; with SK-MEL-28 melanoma, 88.4%.
For the molecule `CNc1ccc(-c2cc(=O)oc3ccc(Cl)cc23)cc1`, the growth in the assay with HCT-15 colon is 14.9%; in the assay with HT29 colon, -2.77% (active); in the assay with SNB-75 CNS it was 40.9%; in the assay with SNB-19 CNS it was 22.7%; with U251 CNS, 8.91% (active); with PC-3 prostate, 12.8%. Moreover, the results for the growth in the assay with UACC-62 melanoma, with LOX IMVI melanoma and in the assay with SK-MEL-28 melanoma were 31.7%, 24.1% and 58.5%, respectively.
For `CCCn1c(=O)[nH]c(N)c([C@H]2c3ccccc3Oc3[nH]c(=O)n(CCC)c(=O)c32)c1=O`, the growth with HCT-15 colon was 48.9%; in the assay on HT29 colon it was 85.3%; with SNB-75 CNS, 82.9%; in the assay with SNB-19 CNS it was 97.8%; with U251 CNS, 81.8%; in the assay on PC-3 prostate it was 107%. In addition, the growth in the assay with UACC-62 melanoma was 80.6%; with LOX IMVI melanoma it was 64.8%; in the assay with SK-MEL-28 melanoma, 73%.
For the molecule `CCN=C1C=CC(=C(c2ccc(N)cc2)c2ccc(N(CC)CC)c(C)c2)C=C1`, the growth is 7.26% (active) in the assay on HCT-15 colon; 5.82% (active) in the assay with HT29 colon; -28.4% (active) in the assay with SNB-75 CNS; 11.5% in the assay with SNB-19 CNS; -19% (active) in the assay on U251 CNS; -5.29% (active) in the assay on PC-3 prostate. Further, the growth with UACC-62 melanoma was -36.6% (active); in the assay on LOX IMVI melanoma it was -56.2% (active); with SK-MEL-28 melanoma it was -19.1% (active).
In the case of `CCc1nc(N)nc(N)c1C#CC(C)c1cc(-c2ccnc(C)c2)c2oc(C)nc2c1` (centres undefined), the growth in the assay with HCT-15 colon was 10.7%; in the assay with HT29 colon, 6.46% (active); in the assay on SNB-75 CNS, -23.2% (active); with SNB-19 CNS, 7.53% (active); in the assay with U251 CNS, 3.52% (active); in the assay with PC-3 prostate, 16.5%. The growth with UACC-62 melanoma is -12.3% (active); in the assay on LOX IMVI melanoma it was -18.8% (active); in the assay with SK-MEL-28 melanoma, 41.1%.
Consider `CN1CCN(c2nc(NCCCCNc3ccnc4cc(Cl)ccc34)c3ccccc3n2)CC1`, for which the growth is 37.4% in the assay with HCT-15 colon; 4.42% (active) with HT29 colon; 76.9% in the assay on SNB-75 CNS; 53.5% with SNB-19 CNS; 2.52% (active) in the assay with U251 CNS; 66.3% in the assay with PC-3 prostate. The figures for the growth in the assay with UACC-62 melanoma and with SK-MEL-28 melanoma were 63.9% and -0.901% (active), respectively.
In the case of `COc1cccc(NC(=O)c2sc3nc(C)c(C(C)=O)cc3c2N)c1`, the growth with HCT-15 colon was 35.9%; in the assay with HT29 colon, 38.7%; in the assay with SNB-75 CNS it was 22.7%; with SNB-19 CNS it was 40.2%; in the assay on U251 CNS, 33.7%; in the assay with PC-3 prostate it was 47.8%. Further, the growth in the assay on UACC-62 melanoma is 26.7%; in the assay with SK-MEL-28 melanoma it was 71%.
In the case of `CC(=O)Nc1ccc(S(=O)(=O)Nc2cccc(-c3nc(-c4ccc(NC(=O)c5cccnc5)cc4Cl)no3)c2)cc1`, the growth in the assay with HCT-15 colon was 88.3%; in the assay with HT29 colon, 9.79% (active); in the assay on SNB-75 CNS it was 27.6%; in the assay on SNB-19 CNS it was 37.7%; in the assay on U251 CNS it was 29.7%; with PC-3 prostate, 25.8%. In addition, the growth in the assay on UACC-62 melanoma was 37.4%; in the assay with LOX IMVI melanoma, 40.2%; with SK-MEL-28 melanoma, 50.6%.
`COc1cc(-c2nn(-c3ccc(Br)cc3)cc2C(=O)O)ccc1O`: the growth in the assay with HCT-15 colon was 103%; in the assay on HT29 colon, 101%; in the assay with SNB-75 CNS, 92.2%; with SNB-19 CNS, 103%; in the assay on U251 CNS, 109%; in the assay with PC-3 prostate, 97.2%. Further, the figures for the growth in the assay on UACC-62 melanoma, in the assay with LOX IMVI melanoma and in the assay with SK-MEL-28 melanoma were 109%, 102% and 119%, respectively.
As for `CC1=C[C@H]2c3c(c(O)c(O)c4oc5c(C)cccc5c(=O)c34)[C@H](c3cc(O)c(O)c4oc5c(C)cccc5c(=O)c34)[C@H]2C(C)(C)C1`, the growth is 12.5% in the assay on HCT-15 colon; 21% in the assay on HT29 colon; -25.7% (active) with SNB-75 CNS; 15.2% with SNB-19 CNS; 11.3% in the assay with U251 CNS; 10.1% in the assay with PC-3 prostate. The growth in the assay with UACC-62 melanoma is -43% (active); in the assay with LOX IMVI melanoma, -85.8% (active); with SK-MEL-28 melanoma, 26.6%.
With `O=C(Nc1ccc(Cl)cc1)c1cc2cc(F)ccc2cc1O`, the growth with HCT-15 colon was 13.1%; in the assay on HT29 colon, 72.5%; in the assay on SNB-75 CNS it was 18.7%; in the assay on SNB-19 CNS, 21.3%; in the assay on U251 CNS it was 5.79% (active); in the assay with PC-3 prostate it was 9.4% (active). Moreover, the growth is 10.9% in the assay on UACC-62 melanoma, 17.8% in the assay with LOX IMVI melanoma and 12.1% in the assay on SK-MEL-28 melanoma.
Take `OC(c1cc2cc(Cl)c(Cl)cc2c2cc(C(F)(F)F)ccc12)C1CCCCN1` (centres undefined): the growth with HCT-15 colon was -60.7% (active); with HT29 colon, -73.6% (active); in the assay with SNB-75 CNS, -64% (active); with SNB-19 CNS, -64.1% (active); in the assay with U251 CNS it was -92.3% (active); in the assay on PC-3 prostate, -84.8% (active). Further, the growth in the assay on UACC-62 melanoma is -38.4% (active); in the assay with LOX IMVI melanoma, -88.2% (active); in the assay on SK-MEL-28 melanoma, -79.1% (active).
